Laboratory results reported in PubChem BioAssay (NCATS).
Inconclusive results are not listed. The source made the active and inactive calls. Unless noted, the call rests on the fitted dose curve; in most records, active means well fitted curve in the direction sought with a large enough effect; inconclusive means small, poorly fitted or top-dose-only effect, or another doubt; inactive means no such curve, though single readings can be large; an effect the other way counts as inactive or inconclusive.

What was measured:
[1] = qHTS to identify inhibitors of the type 1 interferon - major histocompatibility complex class I in skeletal muscle: primary screen against the NCATS Pharmaceutical Collection (AID 1347407);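 further: luminescence of HiBiT knocked into endogenous HLA-B as interferon-induced MHC class I level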; further: potency means the concentration at half of the fitted maximal effect
Method in brief: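 HLA-B HiBiT myoblasts, dexamethasone-free growth medium + 4 ng/ml IFN-b; compounds pinned 1 h after seeding, […] from 46 uM; 24 h, 37 C, 5% CO2; lytic HiBiT detection, 10 min RT, luminescence.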

[2] = target: Protein phosphatase 1D (Homo sapiens) (UniProt O15297); assay: Rhodamine-PBP qHTS Assay for Modulators of WT P53-Induced Phosphatase 1 (WIP1) (AID 1347425); further: % of control where 0% means no effect
Method in brief: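 The read-out is the change in Rhodamine-PBP fluorescence (f1 - f0, ex 525/em 598 nm) as Pi is released, read each minute for 11 min. Final reaction: 5 nM WIP1, 10 uM phosphopeptide VEPPL-pS-QETFS, 10 uM Rh-PBP, 50 mM Tris-HCl pH 7.5, 30 mM MgCl2. Compound was preincubated with enzyme for 1 hour at room temperature.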

[3] = Primary qHTS for inhibitors of La Crosse Virus (LACV) - induced cell death in SH-SY5Y cells (AID 1508616);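 further: top concentration of the series differs between compounds; 0% = infected DMSO wells and 100% = uninfected DMSO wells; higher means more rescue of cells from virus-induced death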
Method in brief: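 Rescue of virus-induced death was read as ATPLite luminescence after 6 days at 37C, scaled between DMSO wells with LACV and without virus. Cells were SH-SY5Y, 6000/well, infected at 0.01 MOI after compound addition.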

[4] = target: Calcium and integrin-binding protein 1 (Homo sapiens) (UniProt Q99828); assay: Primary qHTS for Identification of Calcium Integrin Binding Protein 1 (CIB1) Competitor (AID 1508620);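 further: GST tagged CIB1 binding a fluorescein labelled alphaIIb integrin peptide tracer; top concentration of the series differs between compounds; on the % scale 0 is the no-effect control and ±100 the full control effect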
Method in brief: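 Fluorescence polarization competition: GST-tagged CIB1 (1 uM final) preincubated with compound 15 min at room temperature, then FITC-labelled alphaIIb peptide (100 nM final) added. After 15 min at room temperature, polarization read at Ex 480/Em 540.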

[5] = Primary qHTS for small molecule stabilizers of the endoplasmic reticulum resident proteome: Secreted ER Calcium Modulated Protein (SERCaMP) assay (AID 1508630); further: on the % scale 0 is the no-effect control and ±100 the full control effect
Method in brief: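 The SH-SY5Y reporter protocol was run at 3 concentrations up to 38.3 uM (primary) or 11 concentrations (follow-up): 16 h compound, 100 nM thapsigargin for 4 h, then extracellular luciferase luminescence.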

[6] = target: Cytochrome P450 2D6 (Homo sapiens) (UniProt P10635); assay: Cytochrome P450 family 2 subfamily D member 6 (CYP2D6) small molecule antagonists: luciferase biochemical (cell-free) qHTS assay (AID 1645840; active means well fitted curve in the direction sought with a large enough effect in the repeat runs; an effect the other way counts as inactive or inconclusive; further: nearly all actives have a fitted effect of over 55% in size; further: potency means the concentration at half of the fitted maximal effect)
Method in brief: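 P450-Glo CYP2D6 system: proluciferin substrate converted by enzyme to luciferin, read by luminescence proportional to activity. Enzyme-substrate mix with compound 10 min at room temperature, then NADPH regeneration 1 h before detection reagent.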

[7] = target: Cytochrome P450 2C9 (Homo sapiens) (UniProt P11712); assay: Cytochrome P450 family 2 subfamily C member 9 (CYP2C9) small molecule antagonists: luciferase biochemical (cell-free) qHTS assay (AID 1645842; active means well fitted curve in the direction sought with a large enough effect in the repeat runs; an effect the other way counts as inactive or inconclusive; further: nearly all actives have a fitted effect of over 55% in size; further: potency means the concentration at half of the fitted maximal effect)
Method in brief: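 P450-Glo CYP2C9 system: proluciferin substrate with enzyme in mix containing 0.4% BSA, 10 min at room temperature, then NADPH regeneration solution added and incubated 1 h at 37C. Detection reagent stopped reaction; luminescence read after 20 min as RLU.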

[8] = Cell Viability qHTS for small molecule stabilizers of the endoplasmic reticulum resident proteome (AID 1508629); conditions: cell viability counter-screen, 100 nM thapsigargin for final 4 h;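 further: human SH-SY5Y neuroblastoma cells carrying the GLuc-SERCaMP reporter; compound exposure about 46 h in total before the viability read; on the % scale 0 is the no-effect control and ±100 the full control effect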
[9] = target: Protein phosphatase 1D (Homo sapiens) (UniProt O15297); assay: RapidFire Mass Spectrometry qHTS Assay for Modulators of WT P53-Induced Phosphatase 1 (WIP1) (AID 1347424);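 further: series mostly up to about 63 µM; plate controls were DMSO wells for no effect and GSK830371 inhibitor control at 10 µM for full effect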
Method in brief: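 RapidFire MS readout of dephosphorylated VEPPL-S-QETFS product, with 1 uM isotope-labelled peptide standard. Reaction: 10 nM WIP1, 2 uM phosphopeptide substrate, 5 min, room temperature, after 1 h compound preincubation; stopped with 0.5% formic acid.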

[10] = A High-Content qHTS Against Drug Library for the Identification of Small Molecules that Inhibit DYT1 Early Onset Primary Dystonia-Associated Cell Pathology (AID 1645839; calls by dose curve; further: potency means the concentration at half of the fitted maximal effect)
Method in brief: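 Cells were seeded and left for 24 h, then dosed with compound alongside tetracycline induction of mutant EGFP-TorsinA. They were incubated for 48 h, fixed in 4% paraformaldehyde, permeabilized and imaged for mislocalization (%pathology) and cell count.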

[11] = target: Cytochrome P450 3A4 (Homo sapiens) (UniProt P08684); assay: Cytochrome P450 family 3 subfamily A member 4 (CYP3A4) small molecule antagonists: luciferase qHTS assay (AID 1645841; active means well fitted curve in the direction sought with a large enough effect in the repeat runs; an effect the other way counts as inactive or inconclusive; further: nearly all actives have a fitted effect of over 45% in size)
Method in brief: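 P450-Glo CYP3A4 enzyme with proluciferin substrate preincubated 10 min with compound at room temperature, then NADPH regeneration 1 h. Luciferin detection reagent added for 20 min; luminescence recorded. Ketoconazole positive control.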

Chain of Calcium and integrin-binding protein 1 (Homo sapiens) (Q99828 whole entry, looked up): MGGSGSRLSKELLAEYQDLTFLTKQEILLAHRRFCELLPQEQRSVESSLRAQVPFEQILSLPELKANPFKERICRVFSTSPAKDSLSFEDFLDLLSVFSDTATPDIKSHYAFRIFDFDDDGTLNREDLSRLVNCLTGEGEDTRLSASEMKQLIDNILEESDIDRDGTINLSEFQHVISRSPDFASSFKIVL
Chain of Protein phosphatase 1D (Homo sapiens) (O15297 whole entry, looked up): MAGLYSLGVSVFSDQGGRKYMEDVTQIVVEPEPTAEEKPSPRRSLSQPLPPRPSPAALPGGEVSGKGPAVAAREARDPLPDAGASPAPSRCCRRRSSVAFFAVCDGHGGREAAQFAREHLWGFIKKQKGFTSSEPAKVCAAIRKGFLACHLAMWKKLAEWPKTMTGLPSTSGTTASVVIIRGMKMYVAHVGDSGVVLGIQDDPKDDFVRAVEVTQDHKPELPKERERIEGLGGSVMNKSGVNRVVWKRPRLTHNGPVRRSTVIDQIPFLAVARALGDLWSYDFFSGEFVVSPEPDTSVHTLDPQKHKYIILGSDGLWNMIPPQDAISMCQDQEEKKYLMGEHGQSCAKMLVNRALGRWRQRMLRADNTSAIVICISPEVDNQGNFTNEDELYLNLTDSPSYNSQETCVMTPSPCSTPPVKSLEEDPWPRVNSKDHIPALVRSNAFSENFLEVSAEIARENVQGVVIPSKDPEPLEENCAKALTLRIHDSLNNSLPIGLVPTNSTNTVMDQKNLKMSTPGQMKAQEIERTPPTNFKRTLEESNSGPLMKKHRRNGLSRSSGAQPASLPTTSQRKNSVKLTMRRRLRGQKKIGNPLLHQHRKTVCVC
Chain of Cytochrome P450 2C9 (Homo sapiens) (P11712 whole entry, looked up): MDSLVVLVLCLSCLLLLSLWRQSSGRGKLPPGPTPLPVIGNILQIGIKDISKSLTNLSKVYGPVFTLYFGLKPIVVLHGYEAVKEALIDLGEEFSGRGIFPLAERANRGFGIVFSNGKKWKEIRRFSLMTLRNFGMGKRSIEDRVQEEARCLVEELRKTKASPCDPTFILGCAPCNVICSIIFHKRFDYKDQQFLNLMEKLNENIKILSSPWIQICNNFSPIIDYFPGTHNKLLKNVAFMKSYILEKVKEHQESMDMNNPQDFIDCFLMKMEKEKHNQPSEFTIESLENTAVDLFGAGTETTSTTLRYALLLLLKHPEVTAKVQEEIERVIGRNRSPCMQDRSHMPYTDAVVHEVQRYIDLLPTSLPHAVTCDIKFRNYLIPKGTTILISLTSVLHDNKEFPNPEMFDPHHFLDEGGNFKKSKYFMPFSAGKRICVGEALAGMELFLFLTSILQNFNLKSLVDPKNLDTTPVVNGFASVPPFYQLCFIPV
Chain of Cytochrome P450 2D6 (Homo sapiens) (P10635 whole entry, looked up): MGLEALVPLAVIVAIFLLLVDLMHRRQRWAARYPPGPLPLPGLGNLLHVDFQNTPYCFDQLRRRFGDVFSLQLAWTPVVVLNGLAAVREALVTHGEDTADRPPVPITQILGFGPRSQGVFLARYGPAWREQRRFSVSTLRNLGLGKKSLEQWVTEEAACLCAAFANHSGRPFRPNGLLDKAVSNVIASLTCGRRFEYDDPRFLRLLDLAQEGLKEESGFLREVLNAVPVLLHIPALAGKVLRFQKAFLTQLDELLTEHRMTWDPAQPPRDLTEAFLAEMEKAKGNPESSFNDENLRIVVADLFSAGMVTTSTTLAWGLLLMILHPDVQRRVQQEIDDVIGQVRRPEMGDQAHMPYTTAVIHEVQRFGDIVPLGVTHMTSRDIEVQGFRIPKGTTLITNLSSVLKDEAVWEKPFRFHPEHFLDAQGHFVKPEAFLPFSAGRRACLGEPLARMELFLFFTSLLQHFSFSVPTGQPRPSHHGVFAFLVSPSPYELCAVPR
Chain of Cytochrome P450 3A4 (Homo sapiens) (P08684 whole entry, looked up): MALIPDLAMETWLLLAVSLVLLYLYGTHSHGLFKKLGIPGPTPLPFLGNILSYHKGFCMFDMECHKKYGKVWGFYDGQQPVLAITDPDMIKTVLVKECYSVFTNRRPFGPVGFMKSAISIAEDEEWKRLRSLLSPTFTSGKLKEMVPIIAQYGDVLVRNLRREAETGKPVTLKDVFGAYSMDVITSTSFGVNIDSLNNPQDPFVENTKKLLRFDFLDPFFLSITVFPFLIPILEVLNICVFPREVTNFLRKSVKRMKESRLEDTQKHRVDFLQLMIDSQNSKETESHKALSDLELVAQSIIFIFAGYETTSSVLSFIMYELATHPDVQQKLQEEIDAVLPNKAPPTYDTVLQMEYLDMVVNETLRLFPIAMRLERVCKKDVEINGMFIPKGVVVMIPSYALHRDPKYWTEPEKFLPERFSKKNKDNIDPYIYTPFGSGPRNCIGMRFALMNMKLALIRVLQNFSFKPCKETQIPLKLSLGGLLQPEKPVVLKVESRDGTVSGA

CC1CCCCN1CCCOC(=O)c1ccc(OC2CCCCC2)cc1 (stereo not given)
inactive: Potency [1] | outcome [2] | outcome [3] | Potency [4] | Potency [5] | Potency [7]
active: Potency [6] 11000 nM

CCOC(=O)N1CCC(Nc2ccc(Cl)cc2N)CC1
active: Potency [6] 7760 nM
inactive: Potency [1] | outcome [2] | outcome [3] | Potency [4] | max response [8] -17.4%

CCOC(=O)[C@H](CCc1ccccc1)N[C@@H](C)C(=O)N(CC(=O)O)C1Cc2ccccc2C1
active: Potency [7] 19500 nM
inactive: Potency [1] | Potency [9] | outcome [3] | Potency [4] | Potency [10]

CO[C@@H]1[C@@H](O[C@@H]2O[C@H](C)[C@@H](O[C@H]3C[C@@](C)(O)[C@@H](O)[C@H](C)O3)[C@H](N(C)C)[C@H]2O)[C@@H](CC=O)C[C@@H](C)[C@@H](O[C@@H]2CC[C@H](N(C)C)[C@@H](C)O2)/C=C/C=C/C[C@@H](C)OC(=O)C[C@H]1OC(C)=O
inactive: Potency [1] | outcome [2] | outcome [3] | Potency [4] | Potency [5] | Potency [10] | Potency [6] | Potency [7]

CC(CC(C#N)(c1ccccc1)C(C)C)N(C)C (stereo not given)
active: Potency [6] 8710 nM
inactive: Potency [1] | outcome [2] | outcome [3] | Potency [4] | Potency [5] | Potency [10] | Potency [7]

CC1CC(=O)NN=C1c1ccc(NCC(C)(C)NCC(O)COc2cc(Cl)ccc2C#N)cc1 (stereo not given)
inactive: Potency [1] | Potency [9] | outcome [3] | Potency [4] | Potency [10]
active: Potency [6] 871 nM | Potency [7] 977 nM

Cc1cccc(C)c1NC(=O)c1ccc(N)cc1
inactive: Potency [1] | outcome [2] | outcome [3] | Potency [4] | Potency [5] | Potency [10] | Potency [6] | Potency [7]

CCCCCCCCCCCCCCCC[N+](C)(C)Cc1ccccc1
inactive: outcome [2] | outcome [3] | Potency [4] | Potency [5]
active: Potency [1] 23600 nM | Potency [10] 22400 nM | Potency [6] 195 nM

O=C1CCCc2c(O)cccc21
inactive: Potency [1] | outcome [2] | outcome [3] | Potency [4] | Potency [5] | Potency [10] | Potency [7]

CC(=O)Nc1ccc(S(=O)(=O)Nc2cc(C)on2)cc1
inactive: Potency [1] | outcome [2] | outcome [3] | Potency [4] | Potency [5] | Potency [10] | Potency [6]

COc1cc(/C=C/C(N)=O)cc(OC)c1OC
inactive: Potency [1] | Potency [9] | outcome [3] | Potency [4] | Potency [10] | Potency [6] | Potency [7]

CCc1cc(S(=O)(=O)O)c2cc(C(C)C)cccc1-2
inactive: Potency [1] | Potency [9] | outcome [3] | Potency [4] | Potency [10] | Potency [6] | Potency [7]

O=C(OCC(COC(=O)c1cccnc1)(COC(=O)c1cccnc1)COC(=O)c1cccnc1)c1cccnc1
inactive: Potency [1] | outcome [2] | outcome [3] | Potency [4] | Potency [5] | Potency [10] | Potency [6]

C[N+](C)(CCOc1ccccc1)Cc1cccs1
active: Potency [6] 123 nM
inactive: Potency [1] | outcome [2] | outcome [3] | Potency [4] | Potency [5] | Potency [10] | Potency [7]

Cc1oc(=O)oc1COC(=O)[C@@H]1N2C(=O)[C@@H](NC(=O)[C@H](N)c3ccccc3)[C@H]2SC1(C)C
inactive: Potency [1] | Potency [9] | outcome [3] | Potency [4] | Potency [10] | Potency [6] | Potency [7]

C[N+]1(C)CCC(OC(=O)C(O)(c2ccccc2)C2CCCC2)C1 (stereo not given)
inactive: Potency [1] | Potency [9] | outcome [3] | Potency [4] | Potency [10]

C/C(=C(/OCCOc1ccc(Cl)cc1)c1ccc(Cl)cc1Cl)n1ccnc1
active: Potency [6] 871 nM | Potency [7] 550 nM
inactive: Potency [1] | Potency [9] | outcome [3] | Potency [4]

O=C(NN1CCCC1)NS(=O)(=O)c1ccc(Cl)cc1
inactive: Potency [1] | outcome [2] | outcome [3] | Potency [4] | Potency [5] | Potency [10] | Potency [6] | Potency [11] | Potency [7]

CCCCNc1ccc(C(=O)OCCN(CC)CC)cc1
active: Potency [6] 3470 nM
inactive: Potency [1] | outcome [2] | outcome [3] | Potency [4] | Potency [5] | Potency [7]

O=[N+]([O-])c1nccn1CO[C@@H](CO)[C@H](O)CO
inactive: Potency [1] | outcome [2] | outcome [3] | Potency [4] | Potency [5] | Potency [10] | Potency [6] | Potency [7]

O=C(CS(=O)Cc1ccco1)NC/C=C\COc1cc(CN2CCCCC2)ccn1 (stereo not given)
inactive: Potency [1] | outcome [2] | outcome [3] | Potency [4] | Potency [5] | Potency [7]

COC(=O)CCCCC(CCSS/C(CCO)=C(\C)N(C=O)Cc1cnc(C)nc1N)SC(C)=O (stereo not given)
inactive: Potency [1] | Potency [9] | outcome [3] | Potency [4] | Potency [10] | Potency [6] | Potency [7]

CC(=O)Nc1ccn(C2COC(COC(=O)c3ccccc3)O2)c(=O)n1 (stereo not given)
inactive: Potency [1] | Potency [9] | Potency [4] | Potency [10] | Potency [6]

CC(C)(C)c1nnc(NS(=O)(=O)c2ccccc2)s1
inactive: Potency [1] | Potency [9] | outcome [3] | Potency [4] | Potency [6]

O=C(O)CCCC[P+](c1ccccc1)(c1ccccc1)c1ccccc1
inactive: Potency [1] | Potency [9] | outcome [3] | Potency [5] | Potency [10] | Potency [6] | Potency [7]

CCOC(=O)OCC/C(SC(=O)OCC)=C(\C)N(C=O)Cc1cnc(C)nc1N
active: Potency [6] 2160 nM
inactive: Potency [1] | outcome [2] | outcome [3] | Potency [4] | Potency [5] | Potency [10] | Potency [7]
